From PubChem BioAssay (Tox21)
Inconclusive results are not listed. Entries that show only a call come without a potency. The source made the active and inactive calls. The call rests on the fitted dose curve; in most records, active means well fitted activation curve with a large enough effect in the signal ratio in the repeat runs (not every such curve was filed as active); inconclusive means weak or mixed curves, or effect the other way; inactive means flat fitted curve, though single readings scatter; the % refers to the signal ratio.

Assay: qHTS assay to identify small molecule agonists of the endoplasmic reticulum stress response signaling pathway (AID 1159516)
Conditions: ESRE-bla HeLa, ER stress beta-lactamase reporter, 5 h; series mostly up to 61 µM
Description: National Center for Advancing Translational Sciences [NCATS]
NIH Chemical Genomics Center [NCGC]
U.S. Environmental Protection Agency [EPA]
National Institutes of Environmental Health Sciences [NIEHS]
National Toxicology Program [NTP]
U.S. Food and Drug Administration [FDA]
Endoplasmic Reticulum (ER) plays an important role in cellular signaling, protein folding/maturation, stress response, lipid biosynthesis, calcium storage and release etc. Under stress conditions, proteins in ER misfold or unfold, and leading to the expression of ER stress responsive genes. ER stress has been associated with a variety of pathophysiological conditions such as cancer, inflammation, neurodegenerative diseases, diabetes, ischemic heart disease etc. To identify the compounds that induce ER stress response, an ER stress reporter cell line, CellSensor ESRE-bla HeLa (Life Technologies, Carlsbad, CA) containing a beta-lactamase reporter gene under control of the Endoplasmic reticulum Stress Response Element (ESRE) was used to screen Tox21 10K compound library.
Tox21 Assay Protocol Summary:
ESRE-bla HeLa cells were dispensed at 1,500 cells/6 uL of assay medium per well into black wall/clear-bottom 1536-well plates using a Multidrop Combi (ThermoFisher Scientific, Waltham, MA) dispenser. After the assay plates were incubated at 37 C and 5% CO2 for an overnight, 23 nL of compounds dissolved in DMSO, positive controls or DMSO only was transferred to the assay plate by a Pintool station (Kalypsys, San Diego, CA). The assay plates were incubated at 37 C and 5% CO2 for 5 hr. One uL of LiveBLAzer B/G FRET substrate (Life Technologies) was added using a Flying Reagent Dispenser (Aurora Discovery, San Diego, CA) and the plates were incubated at room temperature for 2 hr. Fluorescence intensity (405 nm excitation, 460 nm and 530 nm emissions) was measured using an Envision plate reader (PerkinElmer, Shelton, CT).

SMILES	Potency
CN(C)CCOC(c1ccccc1)c1ccccc1	inactive
CC(=O)C(=O)O	inactive
NC1CCCCC1	inactive
O=c1[nH]cnc2c1ncn2[C@H]1CC[C@@H](CO)O1	inactive
C[C@](N)(Cc1ccc(O)c(O)c1)C(=O)O	inactive
COc1ccc(CN(CCN(C)C)c2ccccn2)cc1	inactive
CCCCNC(=O)NS(=O)(=O)c1ccc(C)cc1	inactive
CN(C)C(=O)Nc1ccc(Cl)c(Cl)c1	inactive
CC(=O)CC(c1ccccc1)c1c(O)c2ccccc2oc1=O (stereo not given)	inactive
CN(C)CCOC(C)(c1ccccc1)c1ccccn1 (stereo not given)	inactive
CN1CCc2cccc3c2[C@H]1Cc1ccc(O)c(O)c1-3	inactive
CC1(C)S[C@@H]2[C@H](NC(=O)[C@H](N)c3ccccc3)C(=O)N2[C@H]1C(=O)O	inactive
CCCCC(CC)C(=O)O (stereo not given)	inactive
NS(=O)(=O)O	inactive
CCCCOC(=O)c1ccc(O)cc1	inactive
C/C=C/C=C/C(=O)O	inactive
O=C1NS(=O)(=O)c2ccccc21	inactive
CCCC[P+](CCCC)(CCCC)CCCC	inactive
CCc1nc(N)nc(N)c1-c1ccc(Cl)cc1	inactive
Cn1c(=O)c2c(ncn2C)n(C)c1=O	inactive

SMILES	Potency
CCCc1cc(=O)[nH]c(=S)[nH]1	inactive
CC(=O)CCC(=O)O	inactive
CCCCCCCC(=O)OCC(COC(=O)CCCCCCC)OC(=O)CCCCCCC	inactive
CCN(CC)C(=O)c1cccc(C)c1	inactive
OC[C@H]1O[C@H](O[C@]2(CCl)O[C@H](CCl)[C@@H](O)[C@@H]2O)[C@H](O)[C@@H](O)[C@H]1Cl	inactive
Cc1cccc(C)c1	inactive
CC(C)NCC(O)c1ccc(O)c(O)c1 (stereo not given)	inactive
CCOc1ccc(NC(C)=O)cc1	inactive
Cc1ncc([N+](=O)[O-])n1CCO	inactive
O=C(O)c1ccccc1	inactive
C=CCc1ccc(O)c(OC)c1	inactive
CN(N=O)C(=O)N[C@@H]1[C@@H](O)[C@H](O)[C@@H](CO)O[C@@H]1O	inactive
O=c1[nH]cc(F)c(=O)[nH]1	inactive
CC(O)(P(=O)(O)O)P(=O)(O)O	inactive
CC1(C)O[C@@H]2C[C@H]3[C@@H]4CCC5=CC(=O)C=C[C@]5(C)[C@@]4(F)[C@@H](O)C[C@]3(C)[C@]2(C(=O)CO)O1	inactive
C=C(C)C(=O)OCC(C)O (stereo not given)	inactive
O=C1O[C@H]([C@@H](O)CO)C(O)=C1O	inactive
O=C(O)CC(O)C(=O)O (stereo not given)	inactive
Oc1ccccc1	inactive
COc1ccc2c(c1)c(CC(=O)O)c(C)n2C(=O)c1ccc(Cl)cc1	inactive
